Measurements published in the supplement of paper PMC11732987, “Enantioselective OTUD7B fragment discovery through chemoproteomics screening and high-throughput optimisation” (Communications Chemistry, 2025).

What was measured:
Assay in all cases: log2 ratio of Biotin-Ahx-Ub-VS probe labelling (fragment/DMSO); higher = less target engagement (more negative = stronger competition), active = hit call of the paper (q ≤ 0.05, log2 ratio ≤ -1)
Conditions in all cases: compound concentration: 200 uM; treatment time: 3 h
USP19 = target: T1, USP19 (UniProt O94966)
T1 sequence (whole entry): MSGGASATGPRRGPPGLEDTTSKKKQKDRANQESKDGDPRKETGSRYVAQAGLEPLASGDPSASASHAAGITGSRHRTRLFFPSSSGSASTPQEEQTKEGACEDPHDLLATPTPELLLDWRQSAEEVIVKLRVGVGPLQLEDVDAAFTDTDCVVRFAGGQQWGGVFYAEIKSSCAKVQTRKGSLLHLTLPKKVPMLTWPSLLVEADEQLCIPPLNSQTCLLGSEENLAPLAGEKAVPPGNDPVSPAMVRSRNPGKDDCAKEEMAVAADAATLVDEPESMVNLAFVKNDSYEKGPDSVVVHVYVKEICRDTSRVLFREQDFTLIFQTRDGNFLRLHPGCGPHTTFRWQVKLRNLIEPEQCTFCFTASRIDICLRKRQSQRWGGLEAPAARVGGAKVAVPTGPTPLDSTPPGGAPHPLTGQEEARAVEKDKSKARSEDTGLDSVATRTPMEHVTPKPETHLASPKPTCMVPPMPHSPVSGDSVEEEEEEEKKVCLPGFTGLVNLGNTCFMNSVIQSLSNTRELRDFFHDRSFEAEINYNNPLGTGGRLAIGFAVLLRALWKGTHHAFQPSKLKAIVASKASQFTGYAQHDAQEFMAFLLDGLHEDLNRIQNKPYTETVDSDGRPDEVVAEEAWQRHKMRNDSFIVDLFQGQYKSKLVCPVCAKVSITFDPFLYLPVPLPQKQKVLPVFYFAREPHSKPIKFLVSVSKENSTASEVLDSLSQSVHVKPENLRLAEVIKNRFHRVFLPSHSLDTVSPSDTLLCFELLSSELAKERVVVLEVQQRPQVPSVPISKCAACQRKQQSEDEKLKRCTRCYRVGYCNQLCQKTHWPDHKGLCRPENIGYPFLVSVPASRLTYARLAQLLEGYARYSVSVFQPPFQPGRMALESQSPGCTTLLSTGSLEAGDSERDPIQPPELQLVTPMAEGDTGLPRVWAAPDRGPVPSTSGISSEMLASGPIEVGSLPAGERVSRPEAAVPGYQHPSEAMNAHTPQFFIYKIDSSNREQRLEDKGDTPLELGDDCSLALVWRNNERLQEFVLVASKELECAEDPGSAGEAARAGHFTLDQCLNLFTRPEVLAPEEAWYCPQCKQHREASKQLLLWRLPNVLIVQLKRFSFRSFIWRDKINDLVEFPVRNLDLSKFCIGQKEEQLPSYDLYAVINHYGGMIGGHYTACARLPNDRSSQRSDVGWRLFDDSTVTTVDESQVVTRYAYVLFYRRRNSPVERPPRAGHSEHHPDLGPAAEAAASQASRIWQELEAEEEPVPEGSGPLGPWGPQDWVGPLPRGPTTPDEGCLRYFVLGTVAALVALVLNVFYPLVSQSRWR
How it was run: (§1)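 HEK293T lysate, 495 µg per sample in Tris/CHAPS/IGEPAL buffer with protease inhibitors, was treated in triplicate with fragment at 200 µM or vehicle for 3 h and then with Biotin-Ahx-Ub-VS at 0.5 µM final for 1 h. Labelled DUBs were NeutrAvidin-enriched, digested with LysC and trypsin, and run by diaPASEF LC-MS/MS. Spectronaut label-free quantities were global-median-normalised, and values are average log2 fragment/vehicle ratios by unpaired t-test on proteins with ≥2 unique peptides.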

USP22 = target: T2, USP22 (UniProt Q9UPT9)
T2 sequence (whole entry): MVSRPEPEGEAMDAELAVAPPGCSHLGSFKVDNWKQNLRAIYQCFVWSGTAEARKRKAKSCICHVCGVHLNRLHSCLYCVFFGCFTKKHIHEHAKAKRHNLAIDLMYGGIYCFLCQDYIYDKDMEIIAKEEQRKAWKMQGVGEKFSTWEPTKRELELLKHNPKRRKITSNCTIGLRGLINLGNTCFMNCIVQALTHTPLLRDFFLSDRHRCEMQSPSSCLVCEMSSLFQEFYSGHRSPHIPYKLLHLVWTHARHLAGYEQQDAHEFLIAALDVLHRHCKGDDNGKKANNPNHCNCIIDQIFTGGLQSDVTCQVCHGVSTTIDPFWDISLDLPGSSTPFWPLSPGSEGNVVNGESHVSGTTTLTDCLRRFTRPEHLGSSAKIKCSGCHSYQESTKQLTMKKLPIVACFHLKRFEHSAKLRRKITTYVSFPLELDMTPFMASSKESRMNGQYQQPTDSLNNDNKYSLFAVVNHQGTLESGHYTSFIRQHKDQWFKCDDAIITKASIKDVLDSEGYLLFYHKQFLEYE
How it was run: as §1

USP24 = USP24 (UniProt Q9UPU5)
Chain of USP24 (Q9UPU5 whole entry): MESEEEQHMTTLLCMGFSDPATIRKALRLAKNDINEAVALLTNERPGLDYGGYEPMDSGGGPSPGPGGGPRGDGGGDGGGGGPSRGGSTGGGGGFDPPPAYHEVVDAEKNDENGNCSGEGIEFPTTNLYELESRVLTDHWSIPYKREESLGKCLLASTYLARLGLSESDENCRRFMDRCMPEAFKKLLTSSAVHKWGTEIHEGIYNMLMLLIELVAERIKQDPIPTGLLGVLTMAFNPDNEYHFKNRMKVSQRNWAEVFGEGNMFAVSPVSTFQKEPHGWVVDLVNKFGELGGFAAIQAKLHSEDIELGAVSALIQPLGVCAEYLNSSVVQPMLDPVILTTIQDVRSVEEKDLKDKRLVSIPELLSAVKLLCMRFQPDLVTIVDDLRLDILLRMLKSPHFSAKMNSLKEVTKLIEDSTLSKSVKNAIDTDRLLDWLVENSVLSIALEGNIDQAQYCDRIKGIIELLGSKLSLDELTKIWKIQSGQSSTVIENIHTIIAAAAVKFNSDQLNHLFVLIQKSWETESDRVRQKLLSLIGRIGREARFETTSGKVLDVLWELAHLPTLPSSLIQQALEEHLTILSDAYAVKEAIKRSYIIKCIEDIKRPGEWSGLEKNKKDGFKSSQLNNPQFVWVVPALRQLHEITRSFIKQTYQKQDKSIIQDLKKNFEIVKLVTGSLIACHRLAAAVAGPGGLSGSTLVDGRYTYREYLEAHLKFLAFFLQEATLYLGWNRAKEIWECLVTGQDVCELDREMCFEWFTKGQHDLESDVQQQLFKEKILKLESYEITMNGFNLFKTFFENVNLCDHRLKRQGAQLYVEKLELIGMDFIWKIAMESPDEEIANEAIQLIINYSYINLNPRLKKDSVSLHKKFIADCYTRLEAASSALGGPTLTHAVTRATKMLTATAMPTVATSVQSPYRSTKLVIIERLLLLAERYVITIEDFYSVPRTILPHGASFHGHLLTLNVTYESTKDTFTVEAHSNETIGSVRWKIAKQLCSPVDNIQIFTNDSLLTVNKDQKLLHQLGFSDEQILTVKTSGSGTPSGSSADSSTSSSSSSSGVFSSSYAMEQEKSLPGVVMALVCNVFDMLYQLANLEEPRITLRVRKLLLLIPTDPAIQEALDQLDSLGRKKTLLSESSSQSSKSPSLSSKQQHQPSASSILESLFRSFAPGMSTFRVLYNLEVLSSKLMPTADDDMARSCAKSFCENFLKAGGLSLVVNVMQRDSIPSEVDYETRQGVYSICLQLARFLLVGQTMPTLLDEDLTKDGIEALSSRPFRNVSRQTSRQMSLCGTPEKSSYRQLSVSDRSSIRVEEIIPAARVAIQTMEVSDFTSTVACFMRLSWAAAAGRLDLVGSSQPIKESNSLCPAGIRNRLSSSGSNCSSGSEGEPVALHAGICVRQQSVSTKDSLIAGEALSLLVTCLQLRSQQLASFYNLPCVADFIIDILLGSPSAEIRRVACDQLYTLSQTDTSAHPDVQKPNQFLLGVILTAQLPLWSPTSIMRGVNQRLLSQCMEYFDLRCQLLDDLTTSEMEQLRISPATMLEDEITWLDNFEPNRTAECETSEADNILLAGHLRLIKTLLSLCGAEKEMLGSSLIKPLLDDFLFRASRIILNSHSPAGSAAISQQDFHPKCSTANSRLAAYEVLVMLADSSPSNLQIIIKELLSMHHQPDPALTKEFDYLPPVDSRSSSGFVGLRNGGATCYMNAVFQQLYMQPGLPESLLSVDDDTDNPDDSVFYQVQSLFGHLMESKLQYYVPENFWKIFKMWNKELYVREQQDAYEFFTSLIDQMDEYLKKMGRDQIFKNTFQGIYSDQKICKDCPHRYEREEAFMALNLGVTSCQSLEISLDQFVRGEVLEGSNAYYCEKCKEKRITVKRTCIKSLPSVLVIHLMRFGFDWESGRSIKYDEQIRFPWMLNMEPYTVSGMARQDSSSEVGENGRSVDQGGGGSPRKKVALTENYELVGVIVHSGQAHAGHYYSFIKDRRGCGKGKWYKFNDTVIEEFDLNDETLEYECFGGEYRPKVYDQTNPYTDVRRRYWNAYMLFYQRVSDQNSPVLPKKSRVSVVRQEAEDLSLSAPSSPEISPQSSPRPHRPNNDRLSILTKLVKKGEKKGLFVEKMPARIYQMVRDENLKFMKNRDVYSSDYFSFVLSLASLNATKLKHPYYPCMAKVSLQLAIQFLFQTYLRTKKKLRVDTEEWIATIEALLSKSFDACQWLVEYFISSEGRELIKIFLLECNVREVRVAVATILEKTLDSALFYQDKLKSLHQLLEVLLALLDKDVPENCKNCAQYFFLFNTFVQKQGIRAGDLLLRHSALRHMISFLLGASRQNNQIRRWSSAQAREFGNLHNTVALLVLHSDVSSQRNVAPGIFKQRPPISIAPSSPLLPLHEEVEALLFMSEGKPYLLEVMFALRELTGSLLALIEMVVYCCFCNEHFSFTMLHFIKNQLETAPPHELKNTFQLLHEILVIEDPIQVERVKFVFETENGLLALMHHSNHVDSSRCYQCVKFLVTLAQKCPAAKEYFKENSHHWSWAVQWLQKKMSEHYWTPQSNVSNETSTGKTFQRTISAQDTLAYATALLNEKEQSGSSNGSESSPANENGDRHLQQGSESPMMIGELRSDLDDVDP
How it was run: as §1

USP25 = target: T3, USP25 (UniProt Q9UHP3)
T3 sequence (whole entry): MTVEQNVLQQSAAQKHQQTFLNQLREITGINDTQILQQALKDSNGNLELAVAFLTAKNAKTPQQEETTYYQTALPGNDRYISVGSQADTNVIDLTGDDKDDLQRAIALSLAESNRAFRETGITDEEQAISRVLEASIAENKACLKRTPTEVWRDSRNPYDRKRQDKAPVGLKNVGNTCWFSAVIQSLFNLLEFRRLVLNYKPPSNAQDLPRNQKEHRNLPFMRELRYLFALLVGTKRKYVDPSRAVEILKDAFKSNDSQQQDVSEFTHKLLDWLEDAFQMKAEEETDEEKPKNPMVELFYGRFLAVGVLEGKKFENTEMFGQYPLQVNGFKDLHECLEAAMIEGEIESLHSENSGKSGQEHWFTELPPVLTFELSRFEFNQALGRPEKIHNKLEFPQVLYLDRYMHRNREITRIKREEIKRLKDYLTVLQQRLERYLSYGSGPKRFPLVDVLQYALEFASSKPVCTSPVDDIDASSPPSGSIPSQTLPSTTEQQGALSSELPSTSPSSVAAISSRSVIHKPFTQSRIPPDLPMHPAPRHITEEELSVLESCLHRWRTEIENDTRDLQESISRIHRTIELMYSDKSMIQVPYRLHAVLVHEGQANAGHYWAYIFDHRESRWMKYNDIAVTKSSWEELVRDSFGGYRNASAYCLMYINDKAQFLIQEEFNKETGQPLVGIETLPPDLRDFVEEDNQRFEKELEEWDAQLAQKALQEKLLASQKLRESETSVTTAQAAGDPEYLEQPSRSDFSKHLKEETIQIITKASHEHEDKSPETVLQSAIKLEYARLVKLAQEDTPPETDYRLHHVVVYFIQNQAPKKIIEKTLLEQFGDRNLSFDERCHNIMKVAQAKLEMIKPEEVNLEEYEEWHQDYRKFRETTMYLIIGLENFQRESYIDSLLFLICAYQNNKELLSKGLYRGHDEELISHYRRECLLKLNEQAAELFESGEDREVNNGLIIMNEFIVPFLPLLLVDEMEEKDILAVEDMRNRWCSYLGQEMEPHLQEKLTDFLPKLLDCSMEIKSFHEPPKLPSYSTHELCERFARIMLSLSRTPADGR
How it was run: as §1

USP28 = target: T4, USP28 (UniProt Q96RU2)
T4 sequence (whole entry): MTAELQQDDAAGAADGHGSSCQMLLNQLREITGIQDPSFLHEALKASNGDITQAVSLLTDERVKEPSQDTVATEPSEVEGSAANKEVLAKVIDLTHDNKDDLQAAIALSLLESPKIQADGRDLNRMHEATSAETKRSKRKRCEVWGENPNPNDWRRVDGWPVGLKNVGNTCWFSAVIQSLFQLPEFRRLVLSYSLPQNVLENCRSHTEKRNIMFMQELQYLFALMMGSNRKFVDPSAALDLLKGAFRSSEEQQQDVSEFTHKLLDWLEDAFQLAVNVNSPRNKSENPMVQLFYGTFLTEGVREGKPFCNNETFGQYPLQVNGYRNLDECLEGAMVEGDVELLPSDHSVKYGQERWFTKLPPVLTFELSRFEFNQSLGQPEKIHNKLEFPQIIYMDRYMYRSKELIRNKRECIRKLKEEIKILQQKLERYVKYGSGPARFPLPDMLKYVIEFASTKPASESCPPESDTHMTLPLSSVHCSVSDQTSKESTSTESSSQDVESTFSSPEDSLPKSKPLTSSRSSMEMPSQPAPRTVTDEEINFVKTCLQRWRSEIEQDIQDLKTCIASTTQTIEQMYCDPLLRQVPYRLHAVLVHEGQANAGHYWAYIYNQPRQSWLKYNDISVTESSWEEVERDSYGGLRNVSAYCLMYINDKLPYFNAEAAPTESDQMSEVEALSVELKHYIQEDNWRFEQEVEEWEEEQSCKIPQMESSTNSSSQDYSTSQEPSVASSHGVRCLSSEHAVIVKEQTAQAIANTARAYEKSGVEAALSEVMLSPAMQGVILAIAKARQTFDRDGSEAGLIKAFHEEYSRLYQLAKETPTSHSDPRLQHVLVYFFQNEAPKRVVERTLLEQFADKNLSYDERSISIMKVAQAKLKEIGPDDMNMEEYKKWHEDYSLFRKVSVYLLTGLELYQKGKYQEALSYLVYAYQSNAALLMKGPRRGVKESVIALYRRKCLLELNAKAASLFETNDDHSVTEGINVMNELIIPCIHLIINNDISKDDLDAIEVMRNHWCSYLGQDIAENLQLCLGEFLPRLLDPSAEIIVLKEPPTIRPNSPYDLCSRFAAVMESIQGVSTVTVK
How it was run: as §1

Measured: log2 ratio of Biotin-Ahx-Ub-VS probe labelling

Cc1cccc(N2CCC(NC(=O)CCl)C2=O)c1 (stereo not given)
inactive: USP19 -0.0964 | USP22 0.199 | USP24 -0.149 | USP25 -0.421 | USP28 -0.475
